Data: PubChem BioAssay (NCI)
“And” between values parts separate entries of the source, which are not always exact repeats. Identical values can stand only once. The panel holds about 83,000 compounds, 20% with a hit somewhere; the sample as a whole holds those more often.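 A percent growth of 40 corresponds to 60% growth inhibition; 0 means no net growth; -100 means all cells died. Active threshold: below 10.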 Unmarked numbers belong to inactive results. The source made the active and inactive calls.

system: HL-60(TB) leukemia; assay: NCI-60 one-dose screen, 48 h (100 = growth as untreated, 0 = no growth, -100 = all killed); conditions: 10 µM unless noted

SMILES	growth
N#CC1=C(N)Oc2c(ccc3ccccc23)C1c1ccc([N+](=O)[O-])cc1 (stereo not given)	69.9%
CCN1C(=S)N(c2ccccc2)C2NC(=S)N(/N=C/C=C/c3ccccc3OC)C21 (stereo not given)	-52.9% (active)
CCN(CC)C(=O)/C=C(/C)c1ccccc1	101%
CCCCCOC(=O)c1ccc(NC(=O)CNCC(C)C)cc1	84.6%
CCC1=C[C@]2(C3CC(=O)N(c4ccccc4)C3=O)CC(C(C)(C)C)C[C@@H]2[C@@H]2C(=O)N(c3ccccc3)C(=O)[C@H]12 (stereo not given in full)	84.1%
Cc1c(C(=O)NCCN2CCOCC2)cn2ncnc(Oc3ccc(NC(=O)Nc4ccc(Cl)c(C(F)(F)F)c4)cc3)c12	-0.946% (active)
O=[N+]([O-])c1ccc2[nH]cc(-c3c4ccsc4cc4[nH]c5ccc([N+](=O)[O-])cc5c34)c2c1	8.08% (active)
O=C(/C=C/c1c(Cl)nc2sccn12)c1nccs1	81.5%
C#CC(C)(O)c1ccc(Cl)cc1 (stereo not given)	109%
Cn1c(=O)[nH]c(=O)c2nc(CCC(=O)NCCC(=O)O)c(=O)[nH]c21	101%
CC(=O)Cc1nsc(NC(=O)c2cc(-c3cc(Cl)cc(Cl)c3)oc2C)n1	96.5%
O=C1C=CC(=O)N1c1ccccn1	55.7%
Cc1[c-]onc1C.Cc1[c-]onc1C.[Ag].[Ag].[NH-]S(=O)(=O)c1ccc(N=Nc2cc(N=Nc3ccc(S([NH-])(=O)=O)cc3)c3c(NC(=O)C(Cl)Cl)cccc3c2OC(=O)C(Cl)Cl)cc1	38.1%
CC(C)(C)[Si](C)(C)OC1[C@@H](O[Si](C)(C)C(C)(C)C)[C@@H](CNC(=O)NC(=O)C(F)(F)F)O[C@H]1n1cnc2c(NC(=O)Nc3ccccc3)ncnc21 (stereo not given in full)	-52.6% (active)
CC(=O)N1N=C(c2ccc(C(F)(F)F)cc2)CC1c1ccc2c(c1)OCO2 (stereo not given)	95.6%
O=c1[nH]c(=S)[nH]c(=O)n1Cc1cccc2ccccc12	101%
C#Cc1cccc(Nc2ncnc3ccc(-c4cncc(NS(C)(=O)=O)c4)cc23)c1	4% (active)
COc1ncc(-c2ccc3ncnc(Nc4cccc(Cl)c4)c3c2)cc1NS(C)(=O)=O	19.1%

SMILES	growth
Oc1nc(NCCc2ccccc2)sc1/C=C1\C=Nc2ncccc21	-6.57% (active) and 6.77% (active)
Cc1ccc2c(N/N=C\c3ccco3)cc(C)nc2n1	-53.3% (active)
O=P(O)(O)OCC(O)CO (stereo not given)	97.7%
COc1ccccc1Nc1nc2c(s1)C1=CC[C@H]3[C@@H]4CC[C@H]([C@H](C)CCCC(C)C)[C@@]4(C)CC[C@@H]3[C@@]1(C)CC2	102%
CCN(CC)CCOc1ccc2c(c1)C(=O)c1cc(OCCN(CC)CC)ccc1-2	94.2% and 36.5%
CC1(C)CC[C@]2(C(N)=O)CC[C@]3(C)C(=CC[C@@H]4[C@@]5(C)C/C(=C/c6cccnc6)C(=O)C(C)(C)[C@@H]5CC[C@]43C)[C@@H]2C1	-24.7% [100 µM] (active)
COC(=O)C1=COC(C)C2C[n+]3ccc4c([nH]c5ccccc54)c3CC12 (stereo not given)	106% and 103%
COC(=O)/C=C/c1cc(OC)c2c(c1)[C@@H](C(=O)OC)[C@H](c1ccc(OC)c(OC)c1)O2	-13.3% (active)
Oc1ccc(CN(Cc2ccc(C(F)(F)F)cc2)Cc2ccc(O)c3ncccc23)c2cccnc12	-11% (active)
COc1cc(/C=C/C(C)=O)ccc1O	81% and 77.8%
Cc1cccc2c(=O)c3c(sc12)c(NCCCN)nc1ccccc13	-34.9% (active)
Cc1nc(NC(=O)N2CCC[C@H]2C(N)=O)sc1-c1ccnc(C(C)(C)C(F)(F)F)c1	24%
Cc1ccc(S(=O)(=O)N2C/C(=C\c3cc(F)cc(F)c3)C(=O)/C(=C/c3cc(F)cc(F)c3)C2)cc1	10.9%
COc1cc(-c2nc3sc4c(c3c(=O)[nH]2)CCCCCC4)cc(OC)c1OC	-19.3% (active)
FC(F)(F)c1ccc(-c2cnc(-c3nn[nH]n3)nc2NC2CCCCCC2)cc1	31.1% [50 µM]
N#Cc1ccc(OCc2nc(N)nc(N)c2-c2ccc(Cl)c(Cl)c2)cc1	21.7%
COc1cc2ncnc(-n3ncc4cc(NC(=O)Nc5ccc(Cl)c(Cl)c5)ccc43)c2cc1OC	15.3%
